In PubChem BioAssay (EPA / NIEHS):
Records with an inconclusive call do not appear. More than one record can exist for a structure, and the calls need not agree. The source made the active and inactive calls. How the source made its calls, unless noted: active means hit-call score of the fitted dose curve at least 0.9, where 1 is the maximum; inactive means score below 0.9.

Tests used:
[1] = ATG_TAL_CIS: Attagene CIS-FACTORIAL HepG2 Assay for human TAL Basal Promoter (AID 2282966); conditions: HepG2 Attagene cis-factorial TAL promoter reporter; actives raise or lower the signal;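 further: background control endpoint measuring basal TAL promoter reporter mRNA not a specific factor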
In short: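 HepG2 cells transiently transfected with multiplexed cis-promoter reporter units, dosed 24 h. Reporter mRNA quantified by RT-PCR, 6-FAM labelling, HpaI digestion and capillary electrophoresis; TAL basal promoter serves as background control, fitted bidirectionally versus DMSO.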

[2] = ATG_TGFb_CIS: Attagene CIS-FACTORIAL HepG2 Assay for human Transforming Growth Factor (TGF) (AID 2282967); conditions: HepG2 Attagene CIS TGFb reporter, mRNA transcription; actives raise or lower the signal
In short: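 Readout: fluorescently labeled reporter cDNA fragments resolved by capillary electrophoresis after RT-PCR. Transfected HepG2 cells dosed for 24 h; endogenous TF activity at TGFB1-linked cis element; gain or loss fitted relative to DMSO.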

[3] = ATG_VDRE_CIS: Attagene CIS-FACTORIAL HepG2 Assay for human Vitamin D Receptor Element (VDRE) (AID 2282968); conditions: HepG2 VDRE cis-reporter transcription, actives raise or lower the signal
In short: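 Cell-based multiplexed reporter format in human liver HepG2 cells, 24 h post-dose. Fluorescence from capillary electrophoresis of reporter cDNA gives the signal, with DMSO as negative control and baseline.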

[4] = target: Nuclear receptor subfamily 1 group I member 3 (Homo sapiens) (UniProt Q14994); test: ATG_CAR_TRANS: Attagene TRANS-FACTORIAL HepG2 Assay for human Constitutive Androstane Receptor (CAR) (AID 2282969; active means hit-call score of the fitted dose curve at least 0.9, where 1 is the maximum;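 further: activators raise reporter mRNA above DMSO so AC50 marks induction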); conditions: HepG2 Attagene TRANS-FACTORIAL CAR reporter
Sequence of Nuclear receptor subfamily 1 group I member 3 (Homo sapiens) (Q14994 whole entry, looked up, the tested form may be a part): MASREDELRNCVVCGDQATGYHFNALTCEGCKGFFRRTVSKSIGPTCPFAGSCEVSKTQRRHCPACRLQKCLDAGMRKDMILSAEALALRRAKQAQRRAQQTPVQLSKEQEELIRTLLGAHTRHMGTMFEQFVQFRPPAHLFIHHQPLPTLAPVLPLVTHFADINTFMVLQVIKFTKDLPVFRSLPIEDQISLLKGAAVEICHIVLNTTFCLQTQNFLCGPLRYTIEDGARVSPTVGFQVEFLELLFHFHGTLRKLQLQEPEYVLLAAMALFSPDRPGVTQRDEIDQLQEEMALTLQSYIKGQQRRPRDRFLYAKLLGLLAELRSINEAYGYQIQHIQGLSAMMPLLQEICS
In short: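 HepG2 cells transiently transfected with GAL4-UAS reporter units; TRANS format reads activity of exogenous chimeric NR-Gal4 protein. After 24 h dosing, reporter mRNA quantified by RT-PCR, 6-FAM labelling and capillary electrophoresis; gain of signal fitted against DMSO.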

[5] = target: X-box-binding protein 1 (Homo sapiens) (UniProt P17861); test: ATG_Xbp1_CIS: Attagene CIS-FACTORIAL HepG2 Assay for human X-box Binding Protein 1 (XBP1) (AID 2282972); conditions: HepG2 XBP1 cis-element reporter, Attagene multiplex; actives raise or lower the signal
Sequence of X-box-binding protein 1 (Homo sapiens) (P17861 whole entry, looked up): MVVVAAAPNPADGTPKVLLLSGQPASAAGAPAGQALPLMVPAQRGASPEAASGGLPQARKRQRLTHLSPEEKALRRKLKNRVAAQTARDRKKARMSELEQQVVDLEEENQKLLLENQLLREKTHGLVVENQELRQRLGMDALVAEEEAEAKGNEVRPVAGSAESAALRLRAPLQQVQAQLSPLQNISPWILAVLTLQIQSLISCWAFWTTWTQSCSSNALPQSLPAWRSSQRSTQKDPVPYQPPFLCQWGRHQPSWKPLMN
In short: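 HepG2 cells transiently transfected with cis-regulated multiple reporter transcription units; endogenous transcription factor activity measured 24 hours after chemical dosing. Reporter mRNA quantified by RT-PCR, 6-FAM primer extension, HpaI digestion and capillary electrophoresis; bidirectional fitting versus DMSO.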

[6] = ATG_Hpa5_TRANS: Attagene TRANS-FACTORIAL HepG2 Assay for human GAL4-Hpa5 Hepatocyte Transcription Factor Basal Promoter (AID 2282975; active means hit-call score of the fitted dose curve at least 0.9, where 1 is the maximum;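 further: hits are increases in reporter mRNA over DMSO baseline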); conditions: HepG2 Attagene GAL4-Hpa5 transcription reporter
In short: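 Basal-promoter GAL4 background control within the HepG2 trans-factorial panel of transiently transfected reporter units. Reporter mRNA is measured 24 h after dosing by RT-PCR and capillary electrophoresis, fitted for gain of signal versus DMSO.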

[7] = target: Steroid hormone receptor ERR1 (Homo sapiens) (UniProt P11474); test: ATG_ERRa_TRANS: Attagene TRANS-FACTORIAL HepG2 Assay for human Estrogen-Related Receptor alpha (ERRa) (AID 2282971; active means hit-call score of the fitted dose curve at least 0.9, where 1 is the maximum); conditions: HepG2 Attagene TRANS reporter, ERRa transactivation
Sequence of Steroid hormone receptor ERR1 (Homo sapiens) (P11474 whole entry, looked up, the tested form may be a part): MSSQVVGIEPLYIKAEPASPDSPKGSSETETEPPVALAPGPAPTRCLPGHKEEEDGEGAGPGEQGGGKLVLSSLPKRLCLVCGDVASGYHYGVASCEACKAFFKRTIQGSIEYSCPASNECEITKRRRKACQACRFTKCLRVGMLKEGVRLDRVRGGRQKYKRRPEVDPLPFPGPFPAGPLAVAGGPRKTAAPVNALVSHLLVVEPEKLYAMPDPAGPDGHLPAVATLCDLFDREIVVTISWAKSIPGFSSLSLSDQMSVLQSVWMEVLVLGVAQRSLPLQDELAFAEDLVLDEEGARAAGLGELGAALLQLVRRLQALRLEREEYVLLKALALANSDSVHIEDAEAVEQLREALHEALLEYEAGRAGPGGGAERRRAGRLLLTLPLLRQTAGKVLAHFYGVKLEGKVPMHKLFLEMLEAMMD
In short: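 HepG2 cells transiently transfected with GAL4-UAS reporter units and chimeric NR-Gal4 constructs; after 24 hour compound incubation, reporter mRNA quantified by RT-PCR, fluorescent labelling and capillary electrophoresis, gain of signal versus DMSO.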

[8] = target: Estrogen receptor (Homo sapiens) (UniProt P03372); test: ATG_ERa_TRANS: Attagene TRANS-FACTORIAL HepG2 Assay for human Estrogen Receptor alpha (ERa) (AID 2282970; active means hit-call score of the fitted dose curve at least 0.9, where 1 is the maximum); conditions: HepG2 Attagene TRANS ERa GAL4 reporter, mRNA
Sequence of Estrogen receptor (Homo sapiens) (P03372 whole entry, looked up, the tested form may be a part): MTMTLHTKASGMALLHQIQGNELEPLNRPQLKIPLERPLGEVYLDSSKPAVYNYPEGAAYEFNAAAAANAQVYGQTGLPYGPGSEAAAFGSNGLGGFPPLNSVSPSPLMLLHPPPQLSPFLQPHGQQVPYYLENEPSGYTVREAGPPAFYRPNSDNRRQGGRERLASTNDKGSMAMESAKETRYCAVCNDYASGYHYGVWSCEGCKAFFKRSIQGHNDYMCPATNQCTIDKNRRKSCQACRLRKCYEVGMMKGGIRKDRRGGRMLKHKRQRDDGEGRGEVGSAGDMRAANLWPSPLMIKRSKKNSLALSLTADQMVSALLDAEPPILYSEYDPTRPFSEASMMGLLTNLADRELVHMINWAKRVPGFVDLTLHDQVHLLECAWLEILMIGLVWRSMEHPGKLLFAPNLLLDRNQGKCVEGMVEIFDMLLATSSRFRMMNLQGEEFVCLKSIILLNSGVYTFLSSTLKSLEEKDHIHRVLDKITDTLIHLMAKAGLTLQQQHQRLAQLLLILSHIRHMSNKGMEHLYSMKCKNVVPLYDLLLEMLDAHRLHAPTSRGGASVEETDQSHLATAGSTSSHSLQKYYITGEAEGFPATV
In short: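 HepG2 cells transiently transfected with multiplexed GAL4-UAS reporter units read out chimeric NR-Gal4 activity. After 24 h compound exposure, reporter mRNA was quantified by RT-PCR, 6-FAM labeling, HpaI digestion and capillary electrophoresis, relative to DMSO.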

[9] = ATG_M_19_TRANS: Attagene TRANS-FACTORIAL HepG2 Assay for M19 Transcription Factor (Internal Marker) (AID 2282974; active means hit-call score of the fitted dose curve at least 0.9, where 1 is the maximum); conditions: HepG2 Attagene TRANS-FACTORIAL M19 internal marker reporter
In short: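 Background-control readout: after 24 h chemical exposure of transfected HepG2 carrying GAL4-driven reporter units, RNA was reverse-transcribed, amplified, fluorescently labeled and sized by capillary electrophoresis; gain-of-signal fit against DMSO.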

[10] = target: Androgen receptor (Homo sapiens) (UniProt P10275); test: ATG_AR_TRANS: Attagene TRANS-FACTORIAL HepG2 Assay for human Androgen Receptor (AR) (AID 2282973; active means hit-call score of the fitted dose curve at least 0.9, where 1 is the maximum); conditions: HepG2 Attagene TRANS-FACTORIAL AR reporter transcription
Sequence of Androgen receptor (Homo sapiens) (P10275 whole entry, looked up, the tested form may be a part): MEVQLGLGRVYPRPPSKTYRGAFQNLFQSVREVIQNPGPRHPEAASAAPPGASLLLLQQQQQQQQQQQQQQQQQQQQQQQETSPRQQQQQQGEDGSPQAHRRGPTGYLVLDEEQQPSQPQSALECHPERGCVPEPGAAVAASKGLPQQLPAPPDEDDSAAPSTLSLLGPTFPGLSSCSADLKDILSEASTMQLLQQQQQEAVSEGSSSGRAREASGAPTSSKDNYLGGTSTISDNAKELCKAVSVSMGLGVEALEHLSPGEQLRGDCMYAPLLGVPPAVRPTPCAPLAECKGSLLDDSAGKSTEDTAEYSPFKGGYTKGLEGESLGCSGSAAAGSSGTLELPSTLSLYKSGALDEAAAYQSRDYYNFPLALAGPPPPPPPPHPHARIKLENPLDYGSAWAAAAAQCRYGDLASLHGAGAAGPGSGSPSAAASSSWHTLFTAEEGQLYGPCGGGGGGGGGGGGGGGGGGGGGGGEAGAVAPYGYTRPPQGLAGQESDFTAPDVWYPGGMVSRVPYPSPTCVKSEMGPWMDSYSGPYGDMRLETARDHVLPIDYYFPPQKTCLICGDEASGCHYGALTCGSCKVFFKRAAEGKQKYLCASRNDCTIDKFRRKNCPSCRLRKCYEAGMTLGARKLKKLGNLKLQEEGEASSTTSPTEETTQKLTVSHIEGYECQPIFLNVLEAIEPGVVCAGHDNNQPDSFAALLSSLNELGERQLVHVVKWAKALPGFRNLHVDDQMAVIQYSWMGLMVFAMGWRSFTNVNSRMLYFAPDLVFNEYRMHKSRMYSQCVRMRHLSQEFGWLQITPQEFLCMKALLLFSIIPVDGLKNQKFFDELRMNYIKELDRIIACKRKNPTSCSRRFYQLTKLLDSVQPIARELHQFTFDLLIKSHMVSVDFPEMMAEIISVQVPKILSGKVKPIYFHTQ
In short: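 HepG2 cells transiently transfected with AR-Gal4 chimera and GAL4-UAS reporter units; chemical exposure 24 h. Reporter mRNA quantified by RT-PCR with fluorescent labelling and capillary electrophoresis; gain-of-signal fitted against DMSO.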

Measured: AC50

CCCSP(=O)(OCC)Oc1ccc(Br)cc1Cl (stereo not given)
active: [3] 6.6 µM | [5] 1.31 µM
inactive: [1] | [2] | [4] | [6]

CCOP(=S)(Oc1cnc(C(C)(C)C)nc1)OC(C)C (stereo not given)
inactive: [1] | [4] | [7] | [5]
active: [2] 86.9 µM | [3] 1.89 µM

O=[N+]([O-])c1cc(C(F)(F)F)c(Cl)c([N+](=O)[O-])c1Nc1ncc(C(F)(F)F)cc1Cl
active: [2] 2.2 µM
inactive: [1] | [2] | [3] | [4] | [8] | [5] | [9] | [6]

CC(COc1ccc(Oc2ccccc2)cc1)Oc1ccccn1 (stereo not given)
active: [3] 16 µM
inactive: [1] | [2] | [4] | [7] | [5]

CCOP(=O)(SC(C)CC)N1CCSC1=O (stereo not given)
inactive: [1] | [2] | [3] | [4] | [5] | [9] | [6]

CNC(=O)ON=C(SC)C(=O)N(C)C
inactive: [1] | [2] | [3] | [4] | [8] | [7] | [9]
active: [5] 40.5 µM

CCCCOC(=O)[C@@H](C)Oc1ccc(Oc2ccc(C#N)cc2F)cc1
inactive: [1] | [2] | [3] | [4] | [8] | [7] | [5] | [9]

COP(=O)(OC)C(O)C(Cl)(Cl)Cl (stereo not given)
active: [3] 50 µM | [5] 39.7 µM
inactive: [1] | [2] | [4] | [7] | [9] | [6]

CCc1cnc(C2=NC(C)(C(C)C)C(=O)N2)c(C(=O)O)c1 (stereo not given)
inactive: [1] | [2] | [3] | [4] | [5] | [6]

COP(=O)(NC(C)=O)SC (stereo not given)
inactive: [1] | [2] | [3] | [4] | [5] | [6]

C#CC(C)(C)NC(=O)c1cc(Cl)cc(Cl)c1
active: [3] 29.3 µM
inactive: [1] | [2] | [4] | [5] | [9] | [6]

CCCCSP(=O)(SCCCC)SCCCC
active: [1] 13 µM | [3] 12 µM
inactive: [2] | [4] | [5] | [9] | [6]

COP(=O)(OC)SCn1c(=O)oc2cc(Cl)cnc21
inactive: [1] | [2] | [3] | [4] | [8] | [7] | [5] | [10] | [9] | [6]

CSc1nc(NC(C)C)nc(NC(C)C)n1
inactive: [1] | [2] | [4] | [8] | [7] | [5] | [9] | [6]
active: [3] 10.3 µM

CON=C(C(=O)OC)c1ccccc1CON=C(C)c1cccc(C(F)(F)F)c1
active: [1] 13 µM | [3] 11.1 µM
inactive: [2] | [4] | [5] | [9] | [6]

CCC(CC)Nc1c([N+](=O)[O-])cc(C)c(C)c1[N+](=O)[O-]
inactive: [1] | [2] | [4] | [7] | [5] | [9] | [6]
active: [3] 15.3 µM

CCOP(=O)(NC(C)C)Oc1ccc(SC)c(C)c1 (stereo not given)
active: [3] 8.8 µM
inactive: [1] | [2] | [4] | [5] | [10] | [9] | [6]

CCc1cccc(C)c1N(C(=O)CCl)C(C)COC (stereo not given)
inactive: [1] | [2] | [4] | [5] | [9]
active: [3] 9.18 µM

CCC(=O)Nc1ccc(Cl)c(Cl)c1
inactive: [1] | [2] | [3] | [4] | [5] | [10] | [9] | [6]

Cc1cc(C2CC2)nc(Nc2ccccc2)n1
inactive: [1] | [4] | [8]
active: [2] 50 µM | [3] 28.6 µM | [5] 31.6 µM

CCCSP(=O)(OCC)SCCC
inactive: [1] | [2] | [4] | [5] | [9] | [6]
active: [3] 50 µM

Cc1ccn2nc(S(=O)(=O)Nc3c(F)cccc3F)nc2n1
inactive: [1] | [2] | [3] | [4] | [5]

CCCOc1nn(C(=O)NS(=O)(=O)c2ccccc2C(=O)OC)c(=O)n1C
inactive: [1] | [2] | [3] | [4] | [5] | [9]

CC1(C(=O)Nc2ccc(O)c(Cl)c2Cl)CCCCC1
active: [3] 10.8 µM
inactive: [1] | [2] | [4] | [5]

CCc1cccc(CC)c1N(COC)C(=O)CCl
inactive: [1] | [2] | [8] | [5] | [10] | [9]
active: [3] 7.75 µM

COc1cc(OC)nc(Sc2cccc(Cl)c2C(=O)O)n1
inactive: [1] | [2] | [3] | [4] | [7] | [5]

C#CCC1=C(C)C(OC(=O)C2C(C=C(C)C)C2(C)C)CC1=O (stereo not given)
active: [1] 88.4 µM | [3] 7.01 µM | [5] 84.6 µM
inactive: [2] | [4] | [6]

CNc1cnn(-c2cccc(C(F)(F)F)c2)c(=O)c1Cl
inactive: [1] | [2] | [4] | [5] | [6]
active: [3] 13.6 µM

CC[C@H](C)[C@H]1O[C@]2(C=C[C@@H]1C)C[C@@H]1C[C@@H](C/C=C(\C)[C@@H](O[C@H]3C[C@H](OC)[C@@H](O[C@H]4C[C@H](OC)[C@@H](NC)[C@H](C)O4)[C@H](C)O3)[C@@H](C)/C=C/C=C3\CO[C@@H]4[C@H](O)C(C)=C[C@@H](C(=O)O1)[C@]34O)O2
inactive: [1] | [2] | [3] | [4] | [8] | [5] | [9] | [6]

CCOP(=S)(OCC)OC(Cl)C(Cl)(Cl)Cl (stereo not given)
active: [3] 50 µM
inactive: [1] | [2] | [4] | [5] | [6]

N#CSCSC#N
inactive: [1] | [2] | [3] | [4] | [7] | [5] | [10] | [9] | [6]

CNC(=O)Oc1cccc2c1OC(C)(C)O2
active: [3] 50 µM | [5] 33.2 µM
inactive: [1] | [2] | [8] | [6]

CC(C)N(C(=O)SCC(Cl)=C(Cl)Cl)C(C)C
active: [3] 29.1 µM
inactive: [1] | [2] | [4] | [5] | [6]

CCCCN(CC)c1c([N+](=O)[O-])cc(C(F)(F)F)cc1[N+](=O)[O-]
active: [3] 13.3 µM
inactive: [1] | [2] | [4] | [7] | [5] | [6]

Nc1c(Cl)cc([N+](=O)[O-])cc1Cl
inactive: [1] | [3] | [4] | [7] | [9] | [6]
active: [2] 70.8 µM | [8] 50 µM | [5] 50 µM
